Reference: the supplement of paper PMC9433436
± gives the standard deviation of the averaged measurements. Whole data set: some 4,100 sequences, median “relative kcat/Km (krel) vs genomic leader AAAGAU” near 1.7, cut for the highest 2% near 6.5. What follows is part of a selection rich in the highest values, with near analogues and random picks from the rest.

Target: T1, E. coli RNase P holoenzyme (M1 P RNA + rnpA protein) (UniProt P0A7Y8)
T1 sequence: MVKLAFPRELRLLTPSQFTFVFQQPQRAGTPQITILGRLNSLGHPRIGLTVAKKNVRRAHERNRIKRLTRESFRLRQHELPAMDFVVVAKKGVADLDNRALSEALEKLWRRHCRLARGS
Test: relative kcat/Km (krel) vs genomic leader AAAGAU (relative (reference leader = 1)); higher = faster RNase P cleavage
Procedure: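 HTS-Kin: a pool of ptRNA-Met (21C construct) with all 4096 combinations of 5' leader nucleotides N(-6) to N(-1) was processed in vitro by E. coli RNase P (P RNA + rnpA/C5 protein) under multiple-turnover conditions at 37 C, pH 8, 17.5 mM MgCl2. Residual substrate was Illumina-sequenced at several fractions reacted, and relative kcat/Km (krel) was computed by internal competition kinetics, calibrated to the genomic leader (AAAGAU = 1). The listed hexamer is the varied N(-6)..N(-1) leader (DNA letters), and it sits between a fixed 5' stem-loop flank (GCAUGCACGAAAGUGCGUGCUAUGAA) and the mature tRNA-Met starting GGCUACGUAGCUCAGUUGG. Two technical replicates are averaged.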

[1] = fraction of substrate reacted: ~13-16% (15.68% repeat 1, 13.17% repeat 2)
[2] = fraction of substrate reacted: ~26-29% (28.66% repeat 1, 26.4% repeat 2)
[3] = fraction of substrate reacted: ~9-10% (9.79% repeat 1, 9.1% repeat 2)

| Sequence | relative kcat/Km [1] | relative kcat/Km [2] | relative kcat/Km [3] |
| --- | --- | --- | --- |
| TCGTAA | 3.79 ± 0.62 | 6.16 ± 2.7 | 3.3 ± 0.9 |
| CGCCAT | 4.6 ± 1.3 | 6.07 ± 2.5 | 3 ± 0.35 |
| GCCGTA | 2.93 ± 0.69 | 3.66 ± 1.4 | 2.27 ± 0.21 |
| TGCGGT |  | 2.25 ± 1.2 |  |
| AAGATG |  | 0.939 ± 0.44 |  |
| TGTATC | 2.43 ± 0.36 | 4 ± 1.6 | 1.92 ± 0.29 |
| TATTGA | 4.42 ± 1.1 | 6.93 ± 3.1 | 3.87 ± 0.33 |
| GTATAA | 4.18 ± 0.35 | 5.6 ± 2 | 3.41 ± 1.2 |
| CATTGC | 4.2 ± 0.93 | 5.82 ± 2.3 | 3.51 ± 1.1 |
| TGCTTT | 2.232 ± 0.0079 | 3.45 ± 1.3 | 2.25 ± 0.41 |
| GCCCAC | 4.04 ± 1.6 | 5.93 ± 2.8 | 3.04 ± 0.041 |
| CACTGA | 3.71 ± 0.65 | 5.8 ± 1.7 | 2.94 ± 1.2 |
| TCAAAA | 1.64 ± 0.34 | 2.89 ± 1.2 | 2.12 ± 1.1 |
| CCTTTA | 1.47 ± 0.27 | 2.25 ± 0.99 | 1.51 ± 0.63 |
| AGCCTA | 1.97 ± 0.57 | 2.57 ± 0.69 | 2.05 ± 0.87 |
| CAGGGC | 0.734 ± 0.28 | 0.809 ± 0.4 |  |
| ATCAGG |  | 1.41 ± 0.062 | 0.528 ± 0.016 |
| GTGTAC | 2.012 ± 0.0038 | 3.45 ± 1 | 1.78 ± 0.16 |
| CTCTAG | 3.41 ± 0.89 | 5.82 ± 2 | 3.37 ± 2.2 |
| TTATAT | 5.95 ± 0.72 | 8.54 ± 4 | 4.62 ± 2 |
| TGTAGG | 0.426 ± 0.27 | 1.61 ± 0.48 |  |
| TAGTAT | 4.14 ± 0.84 | 6.5 ± 3.2 | 3.26 ± 0.97 |
| GGTTCA | 0.431 ± 0.36 | 1.26 ± 0.44 | 1.01 ± 0.77 |
| TTCAAG | 3.38 ± 0.47 | 5.77 ± 2 | 2.98 ± 2.4 |
| TCATAC | 5.72 ± 0.91 | 7.38 ± 3 | 4.3 ± 0.51 |
| TTTTGA | 4.56 ± 1.3 | 6.55 ± 2.4 | 3.16 ± 0.88 |

| Sequence | relative kcat/Km [1] | relative kcat/Km [2] | relative kcat/Km [3] |
| --- | --- | --- | --- |
| GTCGCT | 2.03 ± 0.41 | 3.35 ± 1 | 2.09 ± 1.2 |
| CTCGCC | 5.23 ± 1.7 | 7.26 ± 2.8 | 4.36 ± 1.6 |
| CACCTA | 2.44 ± 0.4 | 3.68 ± 1.3 | 2.32 ± 0.25 |
| AATTAG | 1.34 ± 0.23 | 3.09 ± 1.5 |  |
| GTCATG | 1.48 ± 0.37 | 3.5 ± 0.91 |  |
| CTTAAC | 2.52 ± 0.82 | 3.93 ± 1.3 | 2.53 ± 1.3 |
| ATCTGG |  | 1.46 ± 0.34 | 0.825 ± 0.53 |
| ACGTTG |  | 1.56 ± 0.44 |  |
| GTGTCG |  | 0.804 ± 0.49 |  |
| TTTTGC | 4.42 ± 1.1 | 6.61 ± 2.8 | 3.65 ± 1.3 |
| ATCTAA | 5.55 ± 1.1 | 8.58 ± 3.4 | 4.39 ± 1.5 |
| GGCATT | 2.15 ± 0.27 | 3.37 ± 1.4 | 1.85 ± 0.77 |
| CTTGGA | 1.2 ± 0.45 | 1.15 ± 0.8 | 1.23 ± 1.1 |
| CATCAA | 3.35 ± 0.32 | 4.59 ± 1.9 | 2.69 ± 0.095 |
| ATGTCA | 1.97 ± 0.16 | 2.71 ± 1 | 1.69 ± 0.74 |
| CTCTGG |  | 1.31 ± 0.49 | 0.652 ± 0.17 |
| CTTTAT | 5.78 ± 0.63 | 8.16 ± 3.3 | 4.88 ± 2 |
| CGCGTA | 1.48 ± 0.56 | 2.18 ± 0.99 | 2.07 ± 0.78 |
| GATACC | 1.49 ± 0.64 | 1.67 ± 0.033 |  |
| CGACCC | 0.175 ± 0.13 | 1.47 ± 0.038 |  |
| GGCATC | 2.09 ± 0.48 | 2.42 ± 0.71 | 1.73 ± 0.36 |
| GAGGTG |  | 0.61 ± 0.57 |  |
| TGATTC | 2.97 ± 1.2 | 3.89 ± 1.8 | 1.39 ± 0.61 |
| CGTTTA | 3.11 ± 0.48 | 4.14 ± 1.4 | 2.35 ± 0.28 |
| CAATAT | 4.46 ± 0.96 | 6.37 ± 3 | 3.27 ± 0.33 |
| TACATA | 4.55 ± 0.65 | 6.5 ± 2.8 | 3.93 ± 2 |

| Sequence | relative kcat/Km [1] | relative kcat/Km [2] | relative kcat/Km [3] |
| --- | --- | --- | --- |
| TCACAC | 4.7 ± 1.1 | 5.86 ± 2 | 3.8 ± 1.1 |
| TGAATC | 1.84 ± 0.4 | 2.53 ± 0.78 | 1.86 ± 0.16 |
| TCTCGA | 3.16 ± 0.42 | 4.89 ± 2 | 3.05 ± 0.36 |
| GCCAAG | 0.757 ± 0.36 | 2.63 ± 0.93 | 0.818 ± 0.62 |
| CATTAT | 6.32 ± 1.1 | 8.59 ± 3.6 | 4.62 ± 1.6 |
| GCCCAG | 0.933 ± 0.79 | 3 ± 0.76 | 0.499 ± 0.44 |
| TTCCGG | 0.738 ± 0.38 | 1.68 ± 0.19 | 1.74 ± 1.5 |
| AAAATC | 1.14 ± 0.28 | 1.37 ± 0.15 | 2.07 ± 0.94 |
| GTCTAG | 3.25 ± 0.17 | 5.81 ± 1.6 | 3.54 ± 2.5 |
| TACTAT | 6.07 ± 1.3 | 9 ± 3.9 | 4.15 ± 0.89 |
| GGCCGA | 2.42 ± 0.35 | 3.95 ± 1.3 | 1.949 ± 0.015 |
| GCCGCC | 3.21 ± 1.2 | 5.43 ± 2.6 | 2.33 ± 1.2 |
| CTCGAC | 6.72 ± 2.8 | 9.16 ± 4.6 | 5.18 ± 1.3 |
| CCAACC | 1.11 ± 0.49 | 1.3 ± 0.39 |  |
| ACCCAC | 3.71 ± 0.7 | 5.48 ± 1.8 | 3.6 ± 1.7 |
| GGCCTC | 0.933 ± 0.5 | 1.94 ± 0.76 | 1.28 ± 0.39 |
| CAACCC | 1.26 ± 0.56 | 1.22 ± 0.096 | 1.41 ± 0.43 |
| TTCCGT | 2.19 ± 1.9 | 2.5 ± 1.8 |  |
| ACCGTA | 2.54 ± 0.21 | 4.07 ± 1.4 | 2.19 ± 0.39 |
| GTCTCA | 5.79 ± 0.43 | 7.71 ± 2.8 | 3.83 ± 1.2 |
| GGACAA | 1.34 ± 0.47 | 2.59 ± 0.96 | 0.879 ± 0.43 |
| GGCTCC | 1.96 ± 0.23 | 2.25 ± 0.7 | 2.56 ± 0.54 |
| TTCCTG |  | 1.68 ± 1.1 |  |
| TCCTCA | 4.2 ± 0.86 | 6.64 ± 2.4 | 3.22 ± 0.45 |
| GATTAG | 2.42 ± 0.093 | 3.68 ± 1.1 | 2.16 ± 2.1 |
| GACTGT | 1.18 ± 0.32 | 1.09 ± 0.23 | 0.875 ± 0.79 |

| Sequence | relative kcat/Km [1] | relative kcat/Km [2] | relative kcat/Km [3] |
| --- | --- | --- | --- |
| GTCGGA | 1.67 ± 1.1 | 1.51 ± 1.2 |  |
| ATCGAC | 4.75 ± 0.93 | 6.92 ± 2 | 3.59 ± 0.99 |
| ACCCCC | 1.22 ± 0.62 | 3.15 ± 1.3 | 2.28 ± 0.72 |
| TTTTTA | 2.58 ± 0.21 | 3.44 ± 0.81 | 3.12 ± 2.4 |
| TTCCTA | 4.53 ± 0.46 | 5.89 ± 2.4 | 3.35 ± 1.2 |
| TGGTCT |  | 0.817 ± 0.39 |  |
| TAGCTT | 2.04 ± 0.21 | 2.8 ± 1.2 | 1.84 ± 0.3 |
| AATGCC | 1.43 ± 0.1 | 1.48 ± 0.22 | 2.38 ± 1.7 |
| TACTTT | 4.69 ± 0.54 | 6.8 ± 3.1 | 3.77 ± 1.4 |
| CTCAGT | 1.91 ± 1.4 | 2.13 ± 1.4 | 1.02 ± 0.51 |
| TGATAC | 3.97 ± 0.42 | 5.76 ± 2.1 | 2.83 ± 0.46 |
| CTCGAG | 1.72 ± 1.4 | 3.97 ± 1.3 | 1.8 ± 0.06 |
| GTATAT | 4.99 ± 0.35 | 7.89 ± 3.5 | 3.56 ± 1.5 |
| AACACT | 2.41 ± 0.39 | 3.76 ± 0.87 | 1.88 ± 1.1 |
| CCCGAT | 2.76 ± 1.2 | 3.21 ± 0.9 | 2.59 ± 0.49 |
| TGGAAA | 0.838 ± 0.78 | 1.61 ± 0.29 | 1.63 ± 1.1 |
| CGCTAT | 4.44 ± 1.6 | 5.95 ± 2.4 | 3.49 ± 0.87 |
| TCGCAT | 3.11 ± 0.57 | 5.13 ± 2.3 | 2.12 ± 0.11 |
| TACCTT | 3.78 ± 0.62 | 5.64 ± 2.6 | 2.52 ± 0.33 |
| GCCAAT | 2.75 ± 1.7 | 4.52 ± 2.3 | 3.15 ± 0.068 |
| ACGGGT |  | 1.35 ± 0.62 |  |
| AGTGAA | 2.23 ± 0.96 | 3.35 ± 1.5 | 2.54 ± 0.25 |
| GGCAAT | 1.558 ± 0.015 | 3.04 ± 1.2 | 1.76 ± 0.086 |
